From PubChem BioAssay
Rows were chosen to be rich in hits. Some 2.7% of all compounds tested hit in one or more screens of this group.
ANO1 activ – activators or potentiators of mouse TMEM16A chloride channel; Q8BHY3; HEK293 TMEM16A/YFP-H148Q/I152L, iodide quench fluorescence; hits give low values; B-score at 10 µM; 340,000 compounds, 0.3% hits; AID 623877;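 active = fluorescence-ratio B-score plate-corrected deviation score at least 3 library SD below zero, with starting fluorescence score within 5 deviations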;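 note: channel opened by trigger with iodide after compound preincubation; score built on the fluorescence ratio of max minus min over baseline; more negative score means more quench and so TMEM16A activation or potentiation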
PP1 counter – counter-screen for PP5 inhibitors: inhibitors of human PP1-alpha. P62136. purified PP1alpha, OMFP fluorescence. inhibition, % at 6.7 µM. 320,000 compounds, 0.9% hits. AID 2235;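 active = inhibition above the mean inhibition of all tested compounds plus 3 SD, computed separately for each screening campaign, cut at about 15% in these data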
Target sequence (P62136 whole entry, looked up): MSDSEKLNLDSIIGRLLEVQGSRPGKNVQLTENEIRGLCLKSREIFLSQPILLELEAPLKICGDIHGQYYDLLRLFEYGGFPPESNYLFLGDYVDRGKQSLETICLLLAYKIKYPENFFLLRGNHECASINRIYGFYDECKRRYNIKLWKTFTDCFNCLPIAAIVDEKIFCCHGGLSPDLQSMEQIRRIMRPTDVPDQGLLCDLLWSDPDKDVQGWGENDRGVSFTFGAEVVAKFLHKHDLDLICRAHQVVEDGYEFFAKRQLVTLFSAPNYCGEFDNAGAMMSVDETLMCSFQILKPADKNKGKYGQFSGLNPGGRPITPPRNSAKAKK
PREPL inhibitor – human PREPL enzyme inhibition. Q4J6C6. recombinant PREPL, fluorescence polarization activity-based probe. inhibition, % at 5.96 µM. 320,000 compounds, 0.68% hits; in the data active = inhibition above about 43%
ANO1 block – blocks the mouse calcium-activated chloride channel TMEM16A; 310,000 compounds, 1.2% hits; HEK293 TMEM16A/YFP iodide influx fluorescence, ionomycin; normalized B-score (activity score, 25-100; higher = stronger inhibition) at 10 µM; AID 588511;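 active = ratio plate-corrected score three or more library SD toward inhibition, starting fluorescence score within five deviations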;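 note: score derived from kinetic fluorescence span divided by baseline fluorescence per well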
DNA FID counter – displaces DNA intercalator in HCV helicase counter-screen. DNA fluorescent intercalator displacement, fluorescence. inhibition, % at 7.9 µM. 290,000 compounds, 0.17% hits; in the data active = inhibition above about 37%;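 note: higher means more ethidium bromide displaced from hairpin DNA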
PP5 inh – PP5 (human) phosphatase inhibition | 320,000 compounds, 0.18% hits | inhibition, % at 6.7 µM | purified PP5c, OMFP substrate fluorescence | P53041 | AID 1987;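 active = inhibition above the campaign's mean inhibition across all tested compounds plus 3 SD, cut at about 9.5% in these data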
Large screens that a line does not name were inactive.

CCOC(=O)N1CCc2c(sc(NC(=O)c3ccc(Cl)s3)c2C(N)=O)C1	ANO1 block 100 (no result: ANO1 activ)
COc1cccc(CN(Cc2ccco2)C(c2ccc(F)cc2)c2nnnn2C(C)(C)C)c1 (stereo unspecified)	ANO1 activ -26
Cn1c(=O)c(=O)n(C)c2cc(S(=O)(=O)N3CCC(Cc4ccccc4)CC3)ccc21	none
COc1ccc(NC(=O)COc2ccc(C)c(C)c2)cc1S(=O)(=O)N1CCCCC1	none (no result: DNA FID counter)
CNc1nc(SCc2ccc(C)cc2)nc2c1CCCC2	ANO1 block 100
Cn1ccc(C(=O)NC(=S)Nc2ccc([N+](=O)[O-])cc2O)n1	none (no result: PP1 counter, PREPL inhibitor, PP5 inh)
CCCCCN(C(=O)CCC(=O)OC(C)C(=O)c1ccc(CC)cc1)c1c(N)n(CCCC)c(=O)[nH]c1=O (stereo unspecified)	none (no result: PP1 counter, PREPL inhibitor, ANO1 block, DNA FID counter, PP5 inh)
COc1ccc(-c2cccc(C3CC=CC4C3C(=O)N(Cc3ccccc3)C4c3ccc4ccccc4c3)c2)cc1 (stereo unspecified)	none (no result: DNA FID counter)
Cc1cc(NC(=O)C2CC(=O)N(c3ccccc3Cl)C2)no1 (stereo unspecified)	none
O=C(Nc1nc2ccccc2[nH]1)C1CC1	ANO1 activ -5.8
COCCOn1c(SCCOC)nc2ccccc2c1=O	none
O=C(Nc1ccccc1C(=O)Nc1nnc(C(F)(F)F)s1)c1ccccc1	ANO1 activ -6.2, ANO1 block 100
COc1cc(CCC(=O)NNC(=O)c2cccc(Cl)c2)cc(OC)c1OC	none
Cc1ccc(/C=C/C(=O)OCC(=O)c2ccc3c(c2)NC(=O)CO3)o1	none (no result: PP1 counter, ANO1 block, DNA FID counter, PP5 inh)
CCOc1ccc2ccccc2c1/C=N/NC(=O)CNC(=O)C(c1ccccc1)c1ccccc1	none
Cc1c(NC(=O)Cn2ccc([N+](=O)[O-])n2)c(=O)n(-c2ccccc2)n1C	none
CCC1(c2ccccc2)NC(=O)N(CC(=O)Nc2cc(S(=O)(=O)N3CCCCCC3)ccc2OC)C1=O (stereo unspecified)	none (no result: DNA FID counter)
O=C(Nc1ccc(C2=NCCN2)cc1)c1ccc(C(=O)Nc2ccc(C3=NCCN3)cc2)c([N+](=O)[O-])c1	PREPL inhibitor 45, DNA FID counter 70
CC(=O)N1CCCc2cc(S(=O)(=O)N3CCCC(C(=O)N4CCN(c5ccccc5)CC4)C3)ccc21 (stereo unspecified)	none
Cc1sc(NC(=O)CN2CCOCC2)nc1-c1ccc2c(c1)CCN2S(=O)(=O)c1ccccc1	ANO1 block 25
C[C@@H]1CC[C@]2(C(=O)O[C@@H]3O[C@H](CO)[C@@H](O)[C@H](O)[C@H]3O)CC[C@]3(C)C(=CCC4[C@@]5(C)CC[C@H](O[C@@H]6OC[C@H](O)[C@H](O[C@@H]7O[C@H](CO)[C@@H](O)[C@H](O)[C@H]7O)[C@H]6O)C(C)(C)C5CC[C@]43C)C2[C@]1(C)O (stereo partly specified)	none (no result: PP1 counter, ANO1 block, DNA FID counter, PP5 inh)
CCN1CCN(S(=O)(=O)c2ccc(Cl)c(C(=O)N(C)Cc3ccccc3)c2)CC1	none (no result: ANO1 block, DNA FID counter)
O=[N+]([O-])c1ccc(S(=O)(=O)N2CCN(c3ccnc4cc(Cl)ccc34)CC2)cc1	PP1 counter 17
CCCCC1=CC2=CC(=O)C(C)(OC(=O)CC)C(=O)C2=CN1C(CO)CO (stereo unspecified)	ANO1 activ -5.8 (no result: DNA FID counter)
COc1cc(OC)cc(C(=O)N/N=C\c2ccoc2)c1	none
COc1cc(/C=C/c2nc3ccccc3s2)cc(OC)c1O	ANO1 activ -6.9
CCOc1ccccc1C1NC(=O)c2ccccc2N1 (stereo unspecified)	none (no result: PP1 counter, PREPL inhibitor, ANO1 block, DNA FID counter, PP5 inh)
CC(C)(C)NC(=O)CSc1nc2ccc(NC(=O)CSc3nnnn3Cc3ccccc3)cc2s1	PP1 counter 16
Nc1cc(Cl)nc(N/N=C/c2c(O)ccc3ccccc23)n1	PREPL inhibitor 43
c1ccc(-c2csc3nnc(SCc4ccc5c(c4)OCCO5)n23)cc1	ANO1 block 25
Cc1ccc(SCCC(=O)OCC(=O)Nc2ccc(S(N)(=O)=O)cc2)cc1	ANO1 activ -4.91
Clc1ccc2[nH]c(-c3ccccc3)cc2c1	ANO1 block 25
CC(/C=N/Nc1nnc2c(n1)[nH]c1ccccc12)=C\c1ccco1	PP1 counter 16.4
O=C(NNC(=O)c1ccccc1O)c1ccc(Cl)c(S(=O)(=O)N2CCc3ccccc32)c1	ANO1 block 100 (no result: DNA FID counter)
CSc1nnc(CCCCCNC(=O)OC(C)(C)C)o1	none
COCc1ccc(C(=O)N2CCCCC2C(=O)Nc2ccc(-n3nc(C)cc3C)cc2)o1 (stereo unspecified)	none
CCOc1cc(CNCCc2ccc(S(N)(=O)=O)cc2)cc(Cl)c1OCc1ccccc1	ANO1 block 25
C=C1/C(=C\C=C2/CCC[C@]3(C)[C@@H]([C@H](C)CCCC(C)(C)O)CC[C@@H]23)C[C@@H](O)C[C@@H]1O	ANO1 block 100 (no result: ANO1 activ)
COc1cccc(CN(C)C(=O)c2cc(COc3c(F)cccc3F)on2)c1	none
Cc1cc(Br)ccc1NC(=S)Nc1cccc([N+](=O)[O-])c1	ANO1 block 100
Cc1nn(CCc2nn[nH]n2)c2nc(C(F)(F)F)cc(C(F)(F)F)c12	none
CCOC(=O)N1CCN(C(=O)c2c[nH]c3ccc(S(=O)(=O)N(C)c4cccc(C)c4)cc3c2=O)CC1	ANO1 activ -6.3
CCOC(=O)c1c(NC(=O)C2COc3ccccc3O2)sc2c1CC(C)(C)NC2(C)C (stereo unspecified)	DNA FID counter 43
O=C(CSCCc1ccccn1)Nc1cccnc1Cl	ANO1 block 25
CCCc1ccc(C(C)NC(=S)NC2CCCCC2)cc1 (stereo unspecified)	ANO1 block 100 (no result: PP1 counter, PREPL inhibitor, PP5 inh)
COc1ccccc1NC(=O)CCC(=O)c1ccc(-c2ccccc2)cc1	none
CC1CCN(S(=O)(=O)c2ccc(C(=O)Nc3nnc(-c4ccco4)o3)cc2)CC1	none
CN1C[C@@H]2[C@@H]3C(=O)N(Cc4ccccc4)C(=O)[C@@H]3[C@](Cc3ccccc3)(C1=O)N2C(=O)c1ccc(C(C)(C)C)cc1	none (no result: PP1 counter, PREPL inhibitor, ANO1 block, DNA FID counter, PP5 inh)
CCCC[C@@H]1C=C(C(=O)O)[C@H](c2ccc(C#N)cc2)N1S(=O)(=O)c1ccc(C)cc1	none (no result: ANO1 activ, PP1 counter, ANO1 block, DNA FID counter, PP5 inh)
O=S(=O)(Nc1ccc(-c2ccc(N3CCOCC3)nn2)cc1)c1ccc(Cl)c(Cl)c1	ANO1 block 25 (no result: DNA FID counter)
Cc1cc[n+](-c2[nH]c(=O)sc2/C=N/NC([S-])=Nc2ccccc2)cc1	ANO1 activ -5.05
CC(C)(C)C(=O)NC(=S)NNC(=O)c1ccc(Cl)cc1Cl	ANO1 block 100
Cc1nn(-c2cccc(Cl)c2)c2nc(C(F)(F)F)[nH]c(=O)c12	ANO1 block 100
CC(NC(=O)Cc1ccc(-c2ccccc2)cc1)c1ccccc1 (stereo unspecified)	ANO1 activ -18
CCOc1ccc(OCC)c(NC(=O)CN2CCN(c3cccc(C)c3)CC2)c1	none
Clc1nc(-c2cccnc2)nc2scc(-c3ccccc3)c12	none
Cc1ccc(NC(=O)C(NC2CCCc3ccccc32)c2ccccc2)c([N+](=O)[O-])c1 (stereo unspecified)	ANO1 activ -5.78
Cc1ccc(Oc2ccc(S(=O)(=O)N3CCOCC3)cc2C(N)=O)cc1C	none
O=C(CCc1ccccc1)Nc1nnc(-c2ccc3c(c2)CCCC3)o1	PP1 counter 19.7
CCc1ccccc1NC(=O)CCC(=O)OCC(=O)c1ccc(-c2ccccc2)cc1	PP1 counter 17
N#CC1(NC(=O)COC(=O)c2ccc(-c3ccc(O)cc3)cc2)CCCCC1	PP1 counter 16 (no result: ANO1 block, DNA FID counter)
COc1ccccc1NC(=O)Cc1nnc(SCC(=O)NC2=NCCS2)n1C	none
Cc1nnc(SC(C)C(=O)Nc2ncc(Cl)cc2Cl)n1Cc1ccccc1 (stereo unspecified)	ANO1 activ -20
NC1=NC(=Nc2cccc(S(N)(=O)=O)c2)c2ccccc21	none
O=C1C(C=NCc2ccccn2)=C(O)c2ccccc21	ANO1 block 25
Cc1nc2ccc(Br)cn2c1C(=O)N/N=C\c1ccccc1Cl	none
